Parameters in all cases: scale not given: direction of the effect not stated beside the values
Experiment [1] deals with Protein translocase subunit SecA (Escherichia coli (strain K12)) (UniProt P10408). Description: Assay to Identify E. coli SecA ATPase Inhibitors. In kind it is functional. Conditions: 30 µM.
The target of experiment [2] is T1, Ubiquitin-activating enzyme e1, putative (Leishmania donovani (strain BPK282A1)) (UniProt E9BSI1).
T1 sequence (whole entry): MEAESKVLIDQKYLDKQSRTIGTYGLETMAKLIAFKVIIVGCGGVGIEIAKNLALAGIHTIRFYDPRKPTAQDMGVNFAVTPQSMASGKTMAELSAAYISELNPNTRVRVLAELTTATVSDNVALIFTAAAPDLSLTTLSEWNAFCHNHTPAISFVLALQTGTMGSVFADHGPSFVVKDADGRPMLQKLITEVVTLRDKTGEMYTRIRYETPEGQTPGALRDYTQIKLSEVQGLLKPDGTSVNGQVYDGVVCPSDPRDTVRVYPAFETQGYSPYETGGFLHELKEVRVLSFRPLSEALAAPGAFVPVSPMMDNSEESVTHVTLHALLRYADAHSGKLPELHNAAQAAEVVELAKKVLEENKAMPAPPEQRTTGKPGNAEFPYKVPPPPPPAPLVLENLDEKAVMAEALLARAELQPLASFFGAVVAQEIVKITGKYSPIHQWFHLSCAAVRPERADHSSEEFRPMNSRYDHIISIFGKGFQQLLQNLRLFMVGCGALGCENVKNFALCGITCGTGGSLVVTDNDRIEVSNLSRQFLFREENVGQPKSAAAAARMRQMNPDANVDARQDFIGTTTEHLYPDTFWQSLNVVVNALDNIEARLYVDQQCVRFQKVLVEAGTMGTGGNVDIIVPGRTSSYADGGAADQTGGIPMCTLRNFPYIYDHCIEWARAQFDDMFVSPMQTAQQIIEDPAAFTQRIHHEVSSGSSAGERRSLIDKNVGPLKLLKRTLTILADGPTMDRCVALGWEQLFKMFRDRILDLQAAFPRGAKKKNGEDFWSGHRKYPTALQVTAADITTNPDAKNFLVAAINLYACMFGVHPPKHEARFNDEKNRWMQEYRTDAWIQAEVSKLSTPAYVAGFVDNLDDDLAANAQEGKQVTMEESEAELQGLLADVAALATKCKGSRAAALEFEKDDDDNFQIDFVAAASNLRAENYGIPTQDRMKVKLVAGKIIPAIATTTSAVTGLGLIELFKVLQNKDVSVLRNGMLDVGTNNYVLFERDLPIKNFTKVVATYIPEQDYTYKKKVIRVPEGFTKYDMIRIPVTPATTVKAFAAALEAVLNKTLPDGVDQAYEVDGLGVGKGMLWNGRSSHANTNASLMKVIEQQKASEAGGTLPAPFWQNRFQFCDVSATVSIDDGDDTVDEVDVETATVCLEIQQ
Description: Leishmania donovani Ubiquitin Activating Enzyme (LdE1). The class given is functional. Particulars: 30 µM.

In experiment [3] the target is AMP-activated protein kinase, AMPK (Homo sapiens) (UniProt P54646+O43741+P54619+Q9UGJ0+Q9Y478+Q13131+Q9UGI9). Description: AMP-dependent Kinase enzyme assay. An in vitro enzyme assay that detects ADP turnover that is directly proportional to AMPK activity. This uses naive AMPK that is activated during the assay with MK-8722. The class given is functional. Particulars: 30 µM.

Experiment [4] concerns the target Sialic acid-binding Ig-like lectin 9 (Homo sapiens) (UniProt Q9Y336). Description: Hs-Siglec9 ALPHAscreen SOP 20170721. Particulars: 10 µM. Background: Bead proximity is the source of the signal in Alpha formats.
The subject of the next experiment is Trypanosoma cruzi. As to the kind of experiment: Trypanosoma cruzi phosphomannomutase and mannose-1-phosphate guanylyltransferase assay. The class given is functional. Conditions: 10 µM.
Experiment [5] deals with T2, Arginase-2, mitochondrial (Homo sapiens) (UniProt P78540).
T2 sequence (whole entry): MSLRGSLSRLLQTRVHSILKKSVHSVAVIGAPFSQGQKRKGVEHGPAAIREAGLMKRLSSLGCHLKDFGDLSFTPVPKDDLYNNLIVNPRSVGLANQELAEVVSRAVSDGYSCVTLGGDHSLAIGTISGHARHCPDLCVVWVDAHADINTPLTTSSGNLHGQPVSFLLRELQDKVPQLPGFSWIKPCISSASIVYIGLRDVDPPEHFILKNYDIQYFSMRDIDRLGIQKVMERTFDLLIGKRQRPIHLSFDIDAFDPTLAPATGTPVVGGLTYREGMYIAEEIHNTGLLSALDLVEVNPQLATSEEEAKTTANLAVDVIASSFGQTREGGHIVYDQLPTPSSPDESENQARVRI
Description: in vitro enzyme assay to detect the production of urea directly proportional to the activity of Arginase II. Also: in the data most compounds retested in dose-response had high values. The class given is functional. Particulars: 33.3 µM.

Experiment [6] has as its target T3, Proteasome subunit beta (Trypanosoma cruzi) (UniProt O96673).
T3 sequence (whole entry): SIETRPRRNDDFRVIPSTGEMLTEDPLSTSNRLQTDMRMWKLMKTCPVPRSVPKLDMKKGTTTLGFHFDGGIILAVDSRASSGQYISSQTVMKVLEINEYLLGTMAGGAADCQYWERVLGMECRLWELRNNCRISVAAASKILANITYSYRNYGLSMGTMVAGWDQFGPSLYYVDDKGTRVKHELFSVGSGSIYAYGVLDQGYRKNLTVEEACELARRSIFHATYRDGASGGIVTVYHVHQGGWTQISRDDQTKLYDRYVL
Description: Trypanosoma cruzi proteasome chymotrypsin-like activity (TcProtChymo) assay. Also: in the data most compounds retested in dose-response had high values. The class given is functional. Conditions: 9.37 µM.

For the next experiment, the species on record is Homo sapiens. Description: To identify inhibition of the IFN signalling (Jak-Stat) pathway via expression of an eGFP reporter gene under the control of an IFN-stimulated response element (ISRE) containing MxA promoter. In kind it is functional. Particulars: 30 µM. For orientation: A reporter such as luciferase makes a cellular process visible.
Experiment [7] concerns the target T4, Tyrosyl-tRNA synthetase, putative (Trypanosoma cruzi (strain CL Brener)) (UniProt Q4DSP6).
T4 sequence (whole entry): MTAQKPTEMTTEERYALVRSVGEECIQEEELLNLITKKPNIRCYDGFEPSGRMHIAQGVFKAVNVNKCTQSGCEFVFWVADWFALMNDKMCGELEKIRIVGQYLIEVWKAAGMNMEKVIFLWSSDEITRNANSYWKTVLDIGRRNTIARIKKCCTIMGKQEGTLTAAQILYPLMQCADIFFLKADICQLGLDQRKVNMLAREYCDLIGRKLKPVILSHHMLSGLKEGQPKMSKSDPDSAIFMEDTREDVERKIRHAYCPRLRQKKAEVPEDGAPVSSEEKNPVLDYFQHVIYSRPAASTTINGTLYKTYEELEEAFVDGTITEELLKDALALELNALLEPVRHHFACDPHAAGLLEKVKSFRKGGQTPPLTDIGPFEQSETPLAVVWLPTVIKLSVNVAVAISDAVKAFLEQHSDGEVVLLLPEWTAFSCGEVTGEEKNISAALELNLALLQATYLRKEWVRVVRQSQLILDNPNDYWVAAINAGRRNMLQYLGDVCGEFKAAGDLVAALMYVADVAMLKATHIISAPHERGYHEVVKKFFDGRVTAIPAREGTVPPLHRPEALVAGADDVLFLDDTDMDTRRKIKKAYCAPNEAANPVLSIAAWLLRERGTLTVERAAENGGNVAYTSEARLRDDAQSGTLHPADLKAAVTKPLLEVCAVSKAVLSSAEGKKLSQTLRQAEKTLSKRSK
As to the kind of experiment: Trypanosoma cruzi tyrosyl tRNA synthetase (TcYRS) _High Tyrosine SOP. Also: in the data most compounds retested in dose-response had high values. The class given is functional. Conditions: 30 µM.

Experiment [8] concerns the target T4, Tyrosyl-tRNA synthetase, putative (Trypanosoma cruzi (strain CL Brener)). As to the kind of experiment: Trypanosoma cruzi tyrosyl tRNA synthetase (TcYRS) SOP. The class given is functional. Conditions: 30 µM.
Experiment [9] addresses Chromo domain-containing protein 1 (Saccharomyces cerevisiae (strain ATCC 204508 / S288c) (Baker's yeast)) (UniProt P32657). Description: ScCHD-1 Enzyme Inhibition Assay. Also: in the data most compounds retested in dose-response had high values. Conditions: 30 µM. The class given is functional.

Percent Effect data for eleven compounds are collected here from ChEMBL document CHEMBL3988442, “University of Dundee, Small-Polar-MMV Screening Library” (2021).

For some of these results: Entries with a potency or affinity are not part of this list.

Sequence of Chromo domain-containing protein 1 (Saccharomyces cerevisiae (strain ATCC 204508 / S288c) (Baker's yeast)) (P32657 whole entry, the tested form may be a part): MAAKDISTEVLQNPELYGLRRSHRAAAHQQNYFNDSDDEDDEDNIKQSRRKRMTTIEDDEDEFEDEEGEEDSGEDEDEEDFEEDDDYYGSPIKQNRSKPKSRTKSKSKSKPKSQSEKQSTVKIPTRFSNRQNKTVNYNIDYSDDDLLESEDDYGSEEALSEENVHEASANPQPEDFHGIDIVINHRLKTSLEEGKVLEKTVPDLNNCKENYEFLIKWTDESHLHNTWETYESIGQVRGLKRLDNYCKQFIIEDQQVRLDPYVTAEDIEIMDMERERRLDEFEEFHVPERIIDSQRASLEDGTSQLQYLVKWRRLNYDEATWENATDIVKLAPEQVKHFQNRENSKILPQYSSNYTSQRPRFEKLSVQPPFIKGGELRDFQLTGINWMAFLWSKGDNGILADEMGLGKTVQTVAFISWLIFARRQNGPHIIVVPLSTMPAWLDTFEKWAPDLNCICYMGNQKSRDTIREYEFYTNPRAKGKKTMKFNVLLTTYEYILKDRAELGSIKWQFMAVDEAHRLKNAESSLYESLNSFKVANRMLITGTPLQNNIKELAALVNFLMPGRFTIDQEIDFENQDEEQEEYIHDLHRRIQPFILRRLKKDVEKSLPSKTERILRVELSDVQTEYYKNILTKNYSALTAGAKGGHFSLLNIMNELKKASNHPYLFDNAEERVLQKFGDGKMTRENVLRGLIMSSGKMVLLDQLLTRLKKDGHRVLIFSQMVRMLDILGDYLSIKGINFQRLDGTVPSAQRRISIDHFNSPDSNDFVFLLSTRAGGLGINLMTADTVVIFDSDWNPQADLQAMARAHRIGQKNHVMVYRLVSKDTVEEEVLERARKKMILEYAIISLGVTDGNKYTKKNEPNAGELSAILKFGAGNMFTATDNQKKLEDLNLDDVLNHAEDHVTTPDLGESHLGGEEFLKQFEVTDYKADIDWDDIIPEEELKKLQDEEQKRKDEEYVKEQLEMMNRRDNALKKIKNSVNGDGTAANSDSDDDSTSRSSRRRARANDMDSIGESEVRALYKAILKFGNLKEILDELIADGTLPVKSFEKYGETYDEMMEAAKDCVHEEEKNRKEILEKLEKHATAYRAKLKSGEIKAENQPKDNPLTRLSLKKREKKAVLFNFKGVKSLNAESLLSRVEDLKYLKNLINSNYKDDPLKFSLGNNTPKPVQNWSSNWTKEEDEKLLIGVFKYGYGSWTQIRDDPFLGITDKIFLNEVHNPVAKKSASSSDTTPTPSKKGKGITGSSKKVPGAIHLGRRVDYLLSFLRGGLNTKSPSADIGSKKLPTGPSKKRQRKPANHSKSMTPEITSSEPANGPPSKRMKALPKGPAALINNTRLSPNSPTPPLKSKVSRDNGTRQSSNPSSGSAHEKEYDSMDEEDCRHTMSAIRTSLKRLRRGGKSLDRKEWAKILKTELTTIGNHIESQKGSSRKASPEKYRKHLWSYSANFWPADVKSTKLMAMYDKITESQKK
Sequence of Protein translocase subunit SecA (Escherichia coli (strain K12)) (P10408 whole entry): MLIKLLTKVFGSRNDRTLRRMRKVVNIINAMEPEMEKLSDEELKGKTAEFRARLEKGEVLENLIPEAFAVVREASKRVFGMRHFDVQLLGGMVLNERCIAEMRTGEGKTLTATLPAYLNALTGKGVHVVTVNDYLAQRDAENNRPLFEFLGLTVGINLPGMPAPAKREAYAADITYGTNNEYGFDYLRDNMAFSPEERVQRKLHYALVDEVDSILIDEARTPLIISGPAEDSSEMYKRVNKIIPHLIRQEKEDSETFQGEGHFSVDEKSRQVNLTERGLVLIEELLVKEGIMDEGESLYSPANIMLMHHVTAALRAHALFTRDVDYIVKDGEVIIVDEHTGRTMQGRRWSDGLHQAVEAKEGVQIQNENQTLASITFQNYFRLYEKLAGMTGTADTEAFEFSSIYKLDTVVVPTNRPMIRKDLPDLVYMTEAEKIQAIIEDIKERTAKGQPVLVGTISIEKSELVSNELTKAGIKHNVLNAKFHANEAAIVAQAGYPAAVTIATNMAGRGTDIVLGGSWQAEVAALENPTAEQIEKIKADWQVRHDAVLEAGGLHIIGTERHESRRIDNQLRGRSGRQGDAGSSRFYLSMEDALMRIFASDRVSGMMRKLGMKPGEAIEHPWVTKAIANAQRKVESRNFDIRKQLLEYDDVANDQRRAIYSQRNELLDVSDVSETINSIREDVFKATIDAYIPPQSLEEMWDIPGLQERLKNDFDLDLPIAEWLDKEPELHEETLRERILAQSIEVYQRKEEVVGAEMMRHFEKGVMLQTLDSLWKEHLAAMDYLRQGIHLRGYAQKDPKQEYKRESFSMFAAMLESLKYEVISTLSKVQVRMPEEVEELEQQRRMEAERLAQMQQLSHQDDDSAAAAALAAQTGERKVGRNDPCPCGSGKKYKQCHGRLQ
Sequence of Sialic acid-binding Ig-like lectin 9 (Homo sapiens) (Q9Y336 whole entry): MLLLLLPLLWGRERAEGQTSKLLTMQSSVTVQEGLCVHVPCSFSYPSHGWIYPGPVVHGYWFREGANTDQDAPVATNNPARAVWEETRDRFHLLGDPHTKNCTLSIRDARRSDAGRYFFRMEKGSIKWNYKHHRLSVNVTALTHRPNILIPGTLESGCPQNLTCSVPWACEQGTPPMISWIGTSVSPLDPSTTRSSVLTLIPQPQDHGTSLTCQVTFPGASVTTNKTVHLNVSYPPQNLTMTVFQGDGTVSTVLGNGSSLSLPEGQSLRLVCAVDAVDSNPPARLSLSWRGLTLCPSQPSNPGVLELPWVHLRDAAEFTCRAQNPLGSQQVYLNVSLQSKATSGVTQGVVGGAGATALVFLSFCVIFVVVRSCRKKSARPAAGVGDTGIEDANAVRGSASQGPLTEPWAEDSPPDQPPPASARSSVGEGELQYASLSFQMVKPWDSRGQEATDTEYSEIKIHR

`O=C(NCc1ccccn1)[C@H]1COC[C@H]2CN(Cc3ccoc3)C[C@H]21`: the Percent Effect was -2.43% in experiment [1]; 2.7% in [2]; 6.89% in experiment [3]; -1.93% in experiment [4]; -6.16% in the experiment with Trypanosoma cruzi; 2.87% in experiment [5]. Besides, the Percent Effect in experiment [6] was 20.3%; in the experiment listed under Homo sapiens it was -4.49%; in [7], 5.41%; in experiment [8], 7.69%; in [9], -5.52%.

For the compound `Cc1ccc(C(=O)N2C[C@@H]3COC[C@]3(COc3cccnc3)C2)cn1`, the Percent Effect in [1] was 1.3%; in experiment [2] it was 18.9%; in [3] it was 0.636%; in experiment [4], -16.3%; with Trypanosoma cruzi, 1.07%; in experiment [5], 7.33%. Besides, the Percent Effect in [6] was 13.3%; in the experiment listed under Homo sapiens, 30.2%; in experiment [7], 4.32%; in experiment [8], 7.69%; in experiment [9], 4.76%.

Consider `CN1CCC(CCNC(=O)c2ccc(N(C)S(C)(=O)=O)cc2Cl)CC1`, for which the Percent Effect in [1] is -4.43%; in experiment [2], -10.4%; in [3] it was -1.14%; in [4] it was 0.479%; in the experiment with Trypanosoma cruzi it was -3.44%; in experiment [5] it was 29%. The Percent Effect is 6.16% in [6]; -1.88% in the experiment listed under Homo sapiens; 0% in experiment [7]; -3.7% in [8]; 2.38% in [9].

Take `Cc1nn(C)c(C)c1C1COCCN1C(=O)c1ccccc1` (stereo unspecified): the Percent Effect in experiment [1] was -2.83%; in [2] it was 5.2%; in experiment [3] it was -2.73%; in experiment [4] it was 2.06%; with Trypanosoma cruzi it was 6.74%; in experiment [5], 3.2%. For the same compound, the Percent Effect in [6] was -1.01%; in the experiment filed under Homo sapiens, 7.76%; in experiment [7] it was 2.91%; in experiment [8], 12.2%; in experiment [9], 11.3%.

For the compound `CN(C)C(=O)CN1CCCCC1c1nc(N)ncc1-c1ccccc1` (stereo unspecified), the Percent Effect was -1.46% in experiment [1]; 2.67% in [2]; 10.4% in experiment [3]; 1.52% in [4]; -2.95% in the experiment with Trypanosoma cruzi; 2.1% in [5]. Further, the Percent Effect is 2.56% in experiment [6]; -0.722% in the experiment listed under Homo sapiens; 4.25% in experiment [7]; 6.41% in experiment [8]; -5.48% in [9].

With `COc1c(CNCc2cccc(CS(C)(=O)=O)c2)c(C)nn1C`, the Percent Effect was -1.32% in experiment [1]; 13.5% in experiment [2]; -7.47% in experiment [3]; -4.4% in experiment [4]; -6.13% with Trypanosoma cruzi; 1.2% in [5]. Further, the Percent Effect is 4.68% in experiment [6]; 4.32% in the experiment filed under Homo sapiens; -0.493% in experiment [7]; 11.1% in experiment [8]; -6.98% in experiment [9].

In the case of `CC(C)c1nnc2n1CCN(CC(=O)Nc1nncs1)C2`, the Percent Effect in experiment [1] is -0.203%; in experiment [2], 13%; in experiment [3] it was 1.97%; in experiment [4] it was -3.59%; with Trypanosoma cruzi, 5.19%; in [5], 5.68%. In addition, the Percent Effect is 8% in experiment [6]; -15.7% in the experiment filed under Homo sapiens; 2.86% in experiment [7]; 14.1% in [8]; -14.6% in [9].

`CCn1nnc2c1C(COC)CN(C(=O)Cc1cccs1)C2` (stereo unspecified): the Percent Effect in [1] was -0.417%; in [2], 5.41%; in experiment [3] it was -1.12%; in experiment [4], -5.98%; with Trypanosoma cruzi, -2.93%; in experiment [5] it was -2.5%. The Percent Effect in [6] is 17.8%; in the experiment filed under Homo sapiens it was -0.944%; in experiment [7] it was 6.93%; in [8], 8.54%; in experiment [9], 5.86%.

In the case of `CCOc1nc2cccnc2n(CC(=O)NCCOC)c1=O`, the Percent Effect is -0.937% in [1]; 23.4% in experiment [2]; 3.02% in experiment [3]; -0.135% in experiment [4]; 3.85% in the experiment with Trypanosoma cruzi; -1.94% in experiment [5]. In addition, the Percent Effect in [6] is 10.4%; in the experiment listed under Homo sapiens, 3.76%; in experiment [7], 3.17%; in experiment [8] it was 11.5%; in experiment [9], -9.72%.

Regarding `O=C(NC1CC1)[C@H]1C[C@H]2OCC[C@H]2N(CC2CCOCC2)C1`, the Percent Effect was -7.27% in experiment [1]; 0% in experiment [2]; 1.56% in experiment [3]; 2.95% in experiment [4]; -3.28% in the experiment with Trypanosoma cruzi; -51.1% in experiment [5]. Further, the Percent Effect was 7.18% in [6]; 3.71% in the experiment filed under Homo sapiens; 5.21% in experiment [7]; -2.5% in experiment [8]; 319% in experiment [9].

Take `CNC(=O)CSc1cnn(CC(=O)Nc2cccc(Cl)c2C)c(=O)c1Cl`: the Percent Effect is -2.17% in experiment [1]; 5.48% in experiment [2]; -0.626% in experiment [3]; 4.21% in experiment [4]; -4.31% in the experiment with Trypanosoma cruzi; 2.73% in experiment [5]. Moreover, the Percent Effect was determined as 17.6% in [6]; 9.06% in the experiment listed under Homo sapiens; 4.3% in experiment [7]; 12.5% in experiment [8]; 1.71% in [9].
